Here are results for 29 molecules from PubChem BioAssay AID489042 (NMMLSC, 2010).

SMILES strings stand for the structures. Values without a mark were called inactive. Active and inactive are the calls of the source. Cut-off read from the data, not from the text of the source: active = inhibition score above about 11; inactive = the rest.

The test in a line: S. cerevisiae short- and long-term growth effects – BY4741, OD595, 24 h, dose response (AID 489042). The settings on record: flow cytometer event count, 7 d (AID 449753), stronger effect = higher value. (In flow cytometry, cells or beads pass a laser one at a time.)
On to `C#CCSc1nnc(-c2ccc([N+](=O)[O-])cc2)o1`, for which the inhibition score is 0.

Turning to `COc1ccc2c3c(cccc13)N(C)N=C2C`, the inhibition score was 0.

Take `COc1ccc2nc3ccccc3[n+]([O-])c2c1`: the inhibition score is 0.

Take `O=C(O)c1cnc2ccccc2n1`: the inhibition score was 0.

For the molecule `N#CC(c1nc2ccccc2nc1N1CCCC1)S(=O)(=O)c1ccccc1` (centres undefined), the inhibition score is 0.

Consider `N#CCc1nn(-c2ccccc2)c2ncnc(N)c12`, for which the inhibition score was 0.

Turning to `C[C@@]12C(=O)OC(=O)[C@]1(C)C1CCC2O1`, the inhibition score was 11 (active).

With `CCN(CC)C(=O)c1ccc2nc3ccccc3nc2c1`, the inhibition score is 0.

With `O=C(Nc1ccc2nc3ccccc3nc2c1)c1ccc(Br)cc1`, the inhibition score was 0.

As to `CCCCCNC(=O)C(=O)C1C(=O)Nc2ccccc21` (centres undefined), the inhibition score is 0.

For the molecule `CCN(CC)C(=O)CSc1nnc(-c2cccc(OC)c2)o1`, the inhibition score was 0.

As to `C/C(=N\Nc1ncnc2sc(C)c(C)c12)c1ccccn1`, the inhibition score was 10.

In the case of `Cc1ccc(-c2nn(C(C)(C)C)c3ncnc(N)c23)cc1`, the inhibition score is 0.

`COc1ccc2nc3cccc(OC)c3nc2c1`: the inhibition score was 0.

In the case of `CCc1nc(NC(C)(C)C)c2cnn(-c3ccccc3)c2n1`, the inhibition score was 0.

On to `COc1ccc2cc(C3CC(c4ccco4)=NN3S(=O)(=O)c3ccccc3)c(Cl)nc2c1` (centres undefined), for which the inhibition score is 0.

In the case of `O=C(Nc1ccc2nc3ccccc3nc2c1)c1ccccc1`, the inhibition score is 0.

On to `CC(C)(C)Nc1ncnc2c1cnn2-c1ccccc1`, for which the inhibition score was 0.

As for `Cc1cc(C)c2[nH]c3nc(SCC(=O)O)nnc3c2c1`, the inhibition score was 0.

`Cc1ccccc1NC(=O)c1cccc2nc3ccccc3nc12`: the inhibition score was 0.

Turning to `c1ccc2nc3ccccc3nc2c1`, the inhibition score is 0.

`CNC(=O)c1cccc2nc3ccccc3nc12`: the inhibition score is 0.

Regarding `CSc1nnc(-c2ccc([N+](=O)[O-])cc2)o1`, the inhibition score was 0.

In the case of `O=C(/C=C/c1cccs1)NC(=S)NNC(=O)Cc1cccs1`, the inhibition score was 11 (active).

For the molecule `CC(C)(C)n1nc(-c2ccc(Cl)cc2)c2c(N)ncnc21`, the inhibition score was 0.

For the molecule `O=C(/C=C/c1ccccc1)NC(=S)NNC(=O)Cc1cccs1`, the inhibition score was 0.

For `COc1ccc2c(c1)c1nnc(SC)nc1n2C`, the inhibition score is 0.

As to `COC(=O)c1cccc2nc3c(C(C)O)cccc3nc12` (centres undefined), the inhibition score is 0.

For the molecule `C=CCSc1nnc(-c2ccc([N+](=O)[O-])cc2)o1`, the inhibition score is 0.
